Measured values reported in PubChem BioAssay (Tox21).
Results filed as inconclusive are left out. Calls of active or inactive are those of the source. Unless noted, the call rests on the fitted dose curve.

Assays:
[1] = qHTS assay to identify small molecule agonists of the farnesoid-X-receptor (FXR) signaling pathway - cell viability counter screen (AID 743218; active means well fitted curve in the direction sought with a large enough effect in the repeat runs; an effect the other way counts as inactive or inconclusive; further: on the % scale 0 is the no-effect control and ±100 the full control effect; nearly all actives have a fitted effect of over 45% in size)
In short: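 HEK 293T FXR-bla cells; 5 h pre-incubation, 16 h compound exposure at 37 C; LiveBLAzer substrate 2 h RT, then CellTiter-Glo 30 min RT, luminescence.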

[2] = qHTS assay to identify small molecule antagonists of the farnesoid-X-receptor (FXR) signaling pathway - cell viability counter screen (AID 743221; active means well fitted cell-killing curve with a large enough effect in the repeat runs, not every such curve was filed as active; further: on the % scale 0 is the no-effect control and ±100 the full control effect; nearly all actives have a fitted effect of over 50% in size)
In short: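 GeneBLAzer FXR-UAS-bla HEK 293T cells, compound plus chenodeoxycholic acid (50 uM final), 16 h at 37 C. CellTiter-Glo added to the same wells after the beta-lactamase read; luminescence read after 30 min at room temperature as viability.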

[3] = target: Vitamin D3 receptor (Homo sapiens) (UniProt P11473); assay: qHTS assay to identify small molecule agonists of the vitamin D receptor (VDR) signaling pathway (AID 743222); further: on the % scale 0 is the no-effect control and ±100 the full control effect
In short: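 VDR-bla cells, 2,000/well; 4 h preincubation 37C; cpd (DMSO) 16 h; LiveBLAzer B/G substrate 2 h RT; fluorescence intensity read.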

[4] = target: Vitamin D3 receptor (Homo sapiens) (UniProt P11473); assay: qHTS assay to identify small molecule antagonists of the vitamin D receptor (VDR) signaling pathway (AID 743223; active means well fitted inhibition curve with a large enough effect in the signal ratio in the repeat runs, not every such curve was filed as active; the % refers to the signal ratio; further: on the % scale 0 is the no-effect control and ±100 the full control effect)
In short: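 VDR-bla cells were treated with compound plus 3 nM final 1alpha,25-dihydroxyvitamin D3 for 16 h at 37C. Beta-lactamase reporter read by B/G FRET substrate fluorescence after 2 h at room temperature. qHTS format.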

[5] = qHTS assay to identify small molecule agonists of the vitamin D receptor (VDR) signaling pathway - cell viability counter screen (AID 743224; active means well fitted curve in the direction sought with a large enough effect in the repeat runs; an effect the other way counts as inactive or inconclusive; further: series mostly up to about 63 µM; on the % scale 0 is the no-effect control and ±100 the full control effect; nearly all actives have a fitted effect of over 50% in size)
In short: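 Luminescence from CellTiter-Glo, read after 30 min at room temperature, reports viability of VDR-bla cells treated with compounds for 16 h at 37C in the wells used for the beta-lactamase FRET read.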

[6] = qHTS assay to identify small molecule antagonists of the vitamin D receptor (VDR) signaling pathway - cell viability counter screen (AID 743225; active means well fitted curve in the direction sought with a large enough effect in the repeat runs; an effect the other way counts as inactive or inconclusive; further: on the % scale 0 is the no-effect control and ±100 the full control effect; nearly all actives have a fitted effect of over 50% in size)
In short: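 VDR-UAS-bla HEK 293T cells were plated and incubated 4 h at 37C, then dosed with compound plus 3 nM (final) 1-alpha,25-dihydroxyvitamin D3 for 16 h. After the 2 h beta-lactamase read, viability in the same wells was read as CellTiter-Glo luminescence after 30 min at room temperature.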

[7] = qHTS assay to identify small molecule agonists of the NFkB signaling pathway (AID 1159509; active means well fitted curve in the direction sought with a large enough effect in the signal ratio in the repeat runs, not every such curve was filed as active; the % refers to the signal ratio; further: series mostly up to about 61 µM; on the % scale 0 is the no-effect control and ±100 the full control effect)
In short: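 After overnight attachment, reporter cells received test compounds, DMSO or positive controls and were incubated 5 hr at 37 C. FRET substrate was then added for 1.5 hr at room temperature before dual-emission fluorescence reading.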

[8] = qHTS assay to identify small molecule agonists of the NFkB signaling pathway - cell viability counter screen (AID 1159515); further: series mostly up to about 61 µM; on the % scale 0 is the no-effect control and ±100 the full control effect; nearly all actives have a fitted effect of over 55% in size
In short: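 Luminescence from CellTiter-Glo (30 min, room temperature) gives viability, measured in the same wells as the beta-lactamase reporter read. Cells were NFkB-bla ME-180, 2,000 per well, treated 5 hr with compounds.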

[9] = qHTS assay to identify small molecule agonists of the endoplasmic reticulum stress response signaling pathway (AID 1159516; active means well fitted activation curve with a large enough effect in the signal ratio in the repeat runs, not every such curve was filed as active; the % refers to the signal ratio; further: on the % scale 0 is the no-effect control and ±100 the full control effect)
In short: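 Read-out is beta-lactamase cleavage of a FRET substrate (405 nm excitation; 460 and 530 nm emissions) in ESRE-bla HeLa cells after a 5 hr compound exposure at 37 C. Substrate incubation ran 2 hr at room temperature.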

[10] = qHTS assay to identify small molecule agonists of the endoplasmic reticulum stress response signaling pathway - cell viability counter screen (AID 1159517);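 further: HeLa cells carrying an ER stress response element beta-lactamase reporter; series mostly up to about 61 µM; on the % scale 0 is the no-effect control and ±100 the full control effect; nearly all actives have a fitted effect of over 50% in size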
In short: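 Cells, HeLa ESRE-bla; density, 1,500/well; dosing, 5 hr at 37 C, 5% CO2; readout, CellTiter-Glo luminescence after 30 min RT.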

[11] = qHTS assay to identify small molecule antagonists of the retinoid-related orphan receptor gamma (ROR-gamma) signaling pathway - cell viability counter screen (AID 1159520; active means well fitted curve in the direction sought with a large enough effect in the repeat runs; an effect the other way counts as inactive or inconclusive)
In short: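 Cytotoxicity was read from cellular ATP (CellTiter-Glo luminescence) after 16 hr at 37 C with 1 uM doxycycline induction. The inducer was added 2 hr after compound transfer to Tet-on ROR gamma CHO cells.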

[12] = target: Nuclear receptor ROR-gamma (Homo sapiens) (UniProt P51449); assay: qHTS assay to identify small molecule antagonists of the retinoid-related orphan receptor gamma (ROR-gamma) signaling pathway (AID 1159521; active means well fitted curve in the direction sought with a large enough effect in the repeat runs; an effect the other way counts as inactive or inconclusive)
In short: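 Tet-on ROR-gamma CHO cells with ROR response element-luciferase reporter; compounds added 2 hr before 1 uM doxycycline induction, then 16 hr at 37 C. Antagonism scored as decreased ONE-Glo luminescence.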

[13] = qHTS assay to identify small molecule agonists of the AP-1 signaling pathway - cell viability counter screen (AID 1159525); further: nearly all actives have a fitted effect of over 55% in size
In short: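 Luminescent ATP readout (Cell Titer Glo, 30 min RT), normalised to DMSO and tetra n-octyl ammonium bromide controls. Cells were ME-180 AP-1-bla in 0.5% dialyzed FBS Opti-MEM, with a 5 h, 37 °C compound exposure.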

[14] = qHTS assay to identify small molecule agonists of the AP-1 signaling pathway (AID 1159526); further: on the % scale 0 is the no-effect control and ±100 the full control effect
[15] = qHTS assay to identify small molecule agonists of the peroxisome proliferator-activated receptor delta (PPARd) signaling pathway - cell viability counter screen (AID 743211; active means well fitted curve in the direction sought with a large enough effect in the repeat runs; an effect the other way counts as inactive or inconclusive; further: on the % scale 0 is the no-effect control and ±100 the full control effect; nearly all actives have a fitted effect of over 55% in size)
In short: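 PPARd-bla HEK293H cells (3000/well) were pre-incubated 5 h at 37 C, then exposed to compound for 17 h at 37 C. After 2 h with LiveBLAzer substrate, CellTiter-Glo was added to the same wells; luminescence read after 30 min at room temperature.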

[16] = target: Peroxisome proliferator-activated receptor delta (Homo sapiens) (UniProt Q03181); assay: qHTS assay to identify small molecule agonists of the peroxisome proliferator-activated receptor delta (PPARd) signaling pathway (AID 743212); further: on the % scale 0 is the no-effect control and ±100 the full control effect
In short: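 HEK293H UAS-bla reporter cells, human PPARd system; compounds delivered in DMSO after 5 h plating, then at 37 C. Beta-lactamase FRET read, 2 h RT substrate step.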

[17] = qHTS assay to identify small molecule antagonists of the peroxisome proliferator-activated receptor delta (PPARd) signaling pathway - cell viability counter screen (AID 743213; active means well fitted curve in the direction sought with a large enough effect in the repeat runs; an effect the other way counts as inactive or inconclusive)
In short: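 Same-well viability: cells pre-incubated 5 h, dosed with compound plus 300 nM L165041, kept 17 h at 37 C, FRET substrate 2 h RT, then CellTiter-Glo 30 min RT and luminescence.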

[18] = target: Peroxisome proliferator-activated receptor delta (Homo sapiens) (UniProt Q03181); assay: qHTS assay to identify small molecule antagonists of the peroxisome proliferator-activated receptor delta (PPARd) signaling pathway (AID 743215; active means well fitted inhibition curve with a large enough effect in the signal ratio in the repeat runs, not every such curve was filed as active; the % refers to the signal ratio)
In short: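 Read-out is beta-lactamase FRET fluorescence, measured 2 h after substrate addition at room temperature. Beforehand, UAS-bla HEK293H cells carrying the PPARd reporter were exposed to compounds with L165041 at 300 nM final for 17 h at 37 C.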

[19] = target: Bile acid receptor (Homo sapiens) (UniProt Q96RI1); assay: qHTS assay to identify small molecule antagonists of the farnesoid-X-receptor (FXR) signaling pathway (AID 743217; active means well fitted inhibition curve with a large enough effect in the signal ratio in the repeat runs, not every such curve was filed as active; the % refers to the signal ratio; further: on the % scale 0 is the no-effect control and ±100 the full control effect)
In short: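 HEK 293T FXR-UAS-bla, 5000 cells/well; compound + CDCA 50 uM final; 16 h, 37 °C; B/G FRET substrate 2 h RT; fluorescence.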

[20] = target: Bile acid receptor (Homo sapiens) (UniProt Q96RI1); assay: qHTS assay to identify small molecule agonists of the farnesoid-X-receptor (FXR) signaling pathway (AID 743220; active means well fitted activation curve with a large enough effect in the signal ratio in the repeat runs, not every such curve was filed as active; the % refers to the signal ratio; further: on the % scale 0 is the no-effect control and ±100 the full control effect)
In short: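 Beta-lactamase reporter under UAS control in GeneBLAzer FXR HEK 293T cells (5000/well) measured with LiveBLAzer FRET substrate after 2 h at room temperature. Compound exposure lasted 16 h at 37C.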

Sequence of Vitamin D3 receptor (Homo sapiens) (P11473 whole entry, looked up): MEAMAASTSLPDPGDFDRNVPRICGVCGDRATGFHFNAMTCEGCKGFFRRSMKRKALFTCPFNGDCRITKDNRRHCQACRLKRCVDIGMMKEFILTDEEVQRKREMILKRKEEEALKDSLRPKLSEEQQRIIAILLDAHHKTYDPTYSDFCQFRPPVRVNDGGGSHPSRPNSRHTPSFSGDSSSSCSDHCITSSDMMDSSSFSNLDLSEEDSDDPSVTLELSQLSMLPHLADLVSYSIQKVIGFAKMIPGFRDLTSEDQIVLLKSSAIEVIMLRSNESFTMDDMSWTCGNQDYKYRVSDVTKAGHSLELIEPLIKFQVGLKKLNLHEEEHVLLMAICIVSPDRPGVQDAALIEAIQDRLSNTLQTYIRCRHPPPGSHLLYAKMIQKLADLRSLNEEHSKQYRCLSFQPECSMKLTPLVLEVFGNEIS
Sequence of Peroxisome proliferator-activated receptor delta (Homo sapiens) (Q03181 whole entry, looked up): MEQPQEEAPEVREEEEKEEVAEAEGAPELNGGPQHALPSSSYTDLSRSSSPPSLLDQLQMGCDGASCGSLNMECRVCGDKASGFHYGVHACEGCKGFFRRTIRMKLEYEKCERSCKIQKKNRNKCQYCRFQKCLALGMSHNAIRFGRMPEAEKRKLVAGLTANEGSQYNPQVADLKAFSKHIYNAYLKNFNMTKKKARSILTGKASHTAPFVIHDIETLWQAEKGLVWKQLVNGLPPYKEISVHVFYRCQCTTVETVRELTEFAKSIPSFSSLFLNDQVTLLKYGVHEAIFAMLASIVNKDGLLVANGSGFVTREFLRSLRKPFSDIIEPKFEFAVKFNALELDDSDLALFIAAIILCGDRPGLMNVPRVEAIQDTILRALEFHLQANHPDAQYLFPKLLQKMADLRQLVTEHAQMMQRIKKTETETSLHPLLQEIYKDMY
Sequence of Bile acid receptor (Homo sapiens) (Q96RI1 whole entry, looked up): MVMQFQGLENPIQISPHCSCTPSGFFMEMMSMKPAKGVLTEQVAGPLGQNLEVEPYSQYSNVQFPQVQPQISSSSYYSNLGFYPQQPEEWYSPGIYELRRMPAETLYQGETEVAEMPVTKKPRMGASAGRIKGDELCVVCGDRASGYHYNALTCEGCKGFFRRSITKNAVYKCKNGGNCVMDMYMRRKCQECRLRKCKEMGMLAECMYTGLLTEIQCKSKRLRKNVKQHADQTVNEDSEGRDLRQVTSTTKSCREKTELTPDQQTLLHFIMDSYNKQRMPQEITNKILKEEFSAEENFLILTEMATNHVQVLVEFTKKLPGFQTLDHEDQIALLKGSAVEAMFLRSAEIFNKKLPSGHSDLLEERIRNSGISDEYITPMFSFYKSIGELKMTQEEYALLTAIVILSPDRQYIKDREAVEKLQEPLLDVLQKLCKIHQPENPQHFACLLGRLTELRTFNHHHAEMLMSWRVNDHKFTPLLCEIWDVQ

Cc1c(Cl)cccc1Cl
inactive: outcome [1] | outcome [2] | outcome [3] | outcome [4] | outcome [5] | outcome [6] | outcome [7] | outcome [8] | outcome [9] | outcome [10] | outcome [11] | outcome [12] | outcome [13] | outcome [14]

CN1C[C@@H]2C[C@H]1CN2c1cc2c(cc1F)c(=O)c(C(=O)O)cn2C1CC1
inactive: outcome [15] | outcome [16] | outcome [17] | outcome [18] | outcome [19] | outcome [1] | outcome [20] | outcome [2] | outcome [3] | outcome [4] | outcome [5] | outcome [6] | outcome [7] | outcome [8] | outcome [10] | activity, negative = cytotoxicity [11] 0.279% [at 19 µM] | activity change, negative = inhibition [12] 4.47% [at 19 µM] | viability change, negative = cytotoxic [13] 6.22% [at 15.8 µM] | activation [14] -4.01% [at 15.8 µM]

CC(=O)O[Si](C)(OC(C)=O)OC(C)=O
inactive: outcome [16] | outcome [18] | outcome [3] | outcome [4] | outcome [6] | outcome [7] | outcome [8] | outcome [9] | outcome [10] | outcome [11] | outcome [12] | outcome [13] | outcome [14]

C=CCSSCCC
inactive: outcome [16] | outcome [17] | outcome [18] | outcome [1] | outcome [3] | outcome [4] | outcome [5] | outcome [6] | outcome [7] | outcome [8] | outcome [9] | outcome [10] | outcome [11] | outcome [12] | outcome [13] | outcome [14]

CC12CCC(C1)C(C)(C)C2O (stereo not drawn)
inactive: outcome [16] | outcome [17] | outcome [18] | outcome [19] | outcome [1] | outcome [20] | outcome [3] | outcome [4] | outcome [6] | outcome [7] | outcome [8] | outcome [9] | outcome [10] | outcome [11] | outcome [12] | outcome [13] | outcome [14]

O=C(O)CONC(=O)c1ccccc1
inactive: outcome [15] | outcome [16] | outcome [17] | outcome [18] | outcome [19] | outcome [1] | outcome [20] | outcome [2] | outcome [3] | outcome [5] | outcome [6] | outcome [7] | outcome [8] | outcome [10] | outcome [11] | outcome [12] | outcome [13] | outcome [14]

CC1CC(=O)CC(C)(C)C1 (stereo not drawn)
inactive: outcome [15] | outcome [16] | outcome [17] | outcome [1] | outcome [2] | outcome [3] | outcome [4] | outcome [6] | outcome [7] | outcome [8] | outcome [9] | outcome [10] | outcome [11] | outcome [13] | outcome [14]

CC(C)(CO)C(O)C(=O)NCCCO (stereo not drawn)
inactive: outcome [16] | outcome [17] | outcome [18] | outcome [19] | outcome [1] | outcome [20] | outcome [3] | outcome [4] | outcome [5] | outcome [6] | outcome [7] | outcome [8] | outcome [9] | outcome [10] | outcome [11] | outcome [12] | outcome [13] | outcome [14]

C=CCCCCCCCCC(=O)OCCCC
inactive: outcome [15] | outcome [16] | outcome [17] | outcome [18] | outcome [19] | outcome [1] | outcome [20] | outcome [2] | outcome [3] | outcome [4] | outcome [5] | outcome [6] | outcome [7] | outcome [8] | outcome [10] | outcome [11] | outcome [12] | outcome [13] | outcome [14]

CC/C=C\CCOC(=O)c1ccccc1O
inactive: outcome [16] | outcome [17] | outcome [18] | outcome [1] | outcome [2] | outcome [3] | outcome [4] | outcome [6] | outcome [7] | outcome [8] | outcome [9] | outcome [10] | outcome [11] | outcome [12] | outcome [13] | outcome [14]

CCN(CC)CCN
inactive: outcome [17] | outcome [19] | outcome [1] | outcome [20] | outcome [2] | outcome [3] | outcome [4] | outcome [5] | outcome [6] | outcome [7] | outcome [8] | outcome [9] | outcome [10] | outcome [11] | outcome [12] | outcome [13] | outcome [14]

CC(C)CO
inactive: outcome [17] | outcome [1] | outcome [2] | outcome [3] | outcome [5] | outcome [6] | outcome [7] | outcome [8] | outcome [9] | outcome [10] | outcome [11] | outcome [12] | outcome [13] | outcome [14]

C/C=C(\C)C(C)=O
inactive: outcome [16] | outcome [17] | outcome [18] | outcome [1] | outcome [2] | outcome [5] | outcome [6] | outcome [7] | outcome [8] | outcome [9] | outcome [10] | outcome [11] | outcome [12] | outcome [13] | outcome [14]

Cc1c(NC(=O)c2cccnc2)c(=O)n(-c2ccccc2)n1C
inactive: outcome [16] | outcome [17] | outcome [18] | outcome [19] | outcome [20] | outcome [3] | outcome [4] | outcome [6] | outcome [7] | outcome [8] | outcome [9] | outcome [10] | outcome [11] | outcome [12] | outcome [13] | outcome [14]

C=Cc1ccc(C(C)(C)C)cc1
inactive: outcome [16] | outcome [17] | outcome [19] | outcome [1] | outcome [20] | outcome [2] | outcome [6] | outcome [7] | outcome [8] | outcome [9] | outcome [10] | outcome [11] | outcome [12] | outcome [13] | outcome [14]

COc1cc2c(cc1OC)C(=O)C(CC1CCN(Cc3ccccc3)CC1)C2 (stereo not drawn)
inactive: outcome [16] | outcome [17] | outcome [18] | outcome [1] | outcome [20] | outcome [2] | outcome [5] | outcome [6] | outcome [7] | outcome [8] | outcome [10] | outcome [11] | outcome [12] | outcome [13] | outcome [14]

CC1=C(O)C(=O)C(C)O1 (stereo not drawn)
inactive: outcome [15] | outcome [16] | outcome [17] | outcome [18] | outcome [19] | outcome [20] | outcome [2] | outcome [5] | outcome [6] | outcome [7] | outcome [8] | outcome [10] | outcome [11] | outcome [12] | outcome [13] | outcome [14]
